High-throughput results deposited in PubChem BioAssay by several laboratories.
APP transl inh: APP translation inhibition; SH-SY5Y APP 5'UTR-luciferase reporter, luminescence; inhibition, % at 2 µM; 190,000 tested, 0.82% active;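 active = inhibition above a set limit, derived from the sample mean plus 3 SD, cut at about 45% in these data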
BaF3 tox: parental Ba/F3 viability inhibition as JAK2V617F counter-screen; inhibition, % at 5.6 µM; CellTiter-Glo ATP luminescence; 220,000 tested, 1.1% active;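 active = inhibition above a per-campaign cutoff, the mean inhibition of all tested compounds plus 3 SD, cut at about 27% in these data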;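 also: 0% = DMSO wells and 100% = JAK Inhibitor I control wells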
Ba/F3 V617F tox: lowers viability of Ba/F3 cells expressing EpoR and JAK2V617F; ATP luminescence; inhibition, % at 5.6 µM; 220,000 tested, 1.1% active; AID 1446;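 active = inhibition above the campaign mean plus 3 SD over all tested compounds, cut at about 24% in these data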;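 also: cytokine-independent growth of Ba/F3 cells driven by EpoR plus mutant JAK2; 0% = DMSO-treated cells and 100% = JAK inhibitor I control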
KLF5 inhibitor: suppresses KLF5 promoter-driven expression; DLD-1 KLF5 promoter-luciferase reporter, luminescence; inhibition, % at 5 µM; 290,000 tested, 0.23% active;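 active = inhibition above a per-plate limit of that plate's mean compound inhibition plus 3 SD, cut at about 60% in these data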;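 also: 0% = DMSO wells and 100% = LY294002 at 200 µM; higher means less KLF5 promoter-driven luciferase light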
IEC-6 tox: counter-screen for KLF5 inhibitors: cytotoxicity in IEC-6 cells. 290,000 tested, 0.78% active. inhibition, % at 5 µM. IEC-6 cytotoxicity, luminescence viability; in the data active = inhibition above about 22%;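 also: 0% = plate median of test compound wells and 100% = cytotoxic reference compound wells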
aSyn UTR inh: 5' untranslated region of α-synuclein, MLPCN primary screen; alpha-synuclein 5'UTR reporter, inhibitor activity; inhibition, % (tested at 7.5 µM); 300,000 tested, 0.82% active; in the data active = inhibition above about 60%;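 also: H4 neuroglioblastoma cells stably carrying SNCA 5'UTR luciferase fusion; 0% = DMSO wells and 100% = positive control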
* = called active by the depositor; . = no result given. Rows were chosen to be rich in hits. Some 2.2% of all compounds tested hit in one or more screens of this group.

SMILES	APP transl inh	BaF3 tox	Ba/F3 V617F tox	KLF5 inhibitor	IEC-6 tox	aSyn UTR inh
CCc1nnc(NC(=O)c2ccc(S(=O)(=O)N(C)Cc3ccccc3)cc2)o1	.	.	.	39.2	16.2	62.9*
O=S1(=O)CCN(Cc2ccc(Cl)c(C(F)(F)F)c2)CC1	8.8	0.4	-0.8	-4.7	-5.9	26.0
Cc1ccc(CSc2nnc(SCC(=O)N/N=C/c3ccc(C(=O)O)cc3)s2)cc1	.	-5.3	-2.4	-5.3	1.5	69.5*
C=CCN(C(=O)Nc1ccc(Cl)cc1)C1CC(=O)N(c2ccc(OC)cc2)C1=O (centres undefined)	47.4*	1.6	-6.1	-17.9	0.9	9.7
CCOc1ccc(C(=O)NC2CC(=O)N(c3ccc4c(c3)OCCO4)C2)cc1 (centres undefined)	.	.	.	.	.	2.9
Cc1cccc(NC(=O)CSc2ccc3nnc(-c4cccnc4)n3n2)c1	.	.	.	-5.2	3.7	2.7
COc1cc(C(=O)NNC(=S)NC(=O)c2ccc3c(c2)OCO3)cc(OC)c1OC	.	-1.6	0.1	-2.5	6.2	-7.7
Cc1ccc(/C=N/NC(=O)c2cccc([N+](=O)[O-])c2)o1	62.2*	6.4	2.9	5.6	1.2	14.5
O=C1CN(C(=O)c2ccccc2F)C(c2ccccc2)c2cc(Cl)ccc2N1 (centres undefined)	.	.	.	9.6	-4.8	-0.7
Cc1cccc(OCC(=O)Nc2ccc3oc(=O)ccc3c2)c1	.	.	.	-20.2	-3.6	-46.2
C#Cc1ccc([C@H]2C=C(C(=O)NCc3nc4ccccc4[nH]3)O[C@@H](OCC)[C@@H]2CCCO)cc1	.	.	.	.	.	7.3
COc1ccc(CCCC(=O)N/N=C/c2cccc(OC)c2O)cc1C	12.2	5.6	-2.1	-18.2	2.9	74.1*
Cc1ccc(-c2cc(C(F)F)n3ncc(C(=O)N4CCc5ccccc54)c3n2)cc1	87.4*	1.4	2.6	-19.4	5.2	25.2
C=C(C)C(=O)N1CC2(CC(c3cccc(NC(=O)CC)c3)=NO2)C[C@H]1C(N)=O (some centres undefined)	.	.	.	.	.	1.4
Nc1ccc(C(=O)N/N=C/c2cn(Cc3ccccc3)c3ccccc23)cc1	.	.	.	-33.0	6.0	57.5
Cc1ccc(NC(=O)c2sccc2C)nc1	.	.	.	-164.3	10.1	-61.3
COC(=O)c1sccc1S(=O)(=O)NCc1ccc(S(N)(=O)=O)cc1	.	.	.	-30.6	4.8	-0.6
CCCCn1c(N)c(N(CCC(C)C)C(=O)c2oc3ccc(OCC)cc3c2C)c(=O)[nH]c1=O	.	.	.	.	.	11.7
O=C1c2ccccc2S(=O)(=O)N1Cc1nc2ccccc2s1	8.0	3.6	1.9	-8.7	6.3	111.7*
Cc1ccc(S(=O)(=O)Nc2cccc(C(=O)NCC3(N4CCCCC4)CCCCC3)c2)cc1F	.	.	.	.	.	-17.1
CCCCCc1ccc(-c2ccc(/C=C/C(=O)O)cc2)nc1	20.9	7.1	4.8	11.9	8.8	79.2*
O=C(CCCN1C(=O)C(c2ccccc2)Oc2cccnc21)Nc1cccc(F)c1 (centres undefined)	.	.	.	-20.1	-6.0	20.8
O=C(CSc1nnnn1C1CCCCC1)Nc1ccc(F)cc1	5.7	55.8*	-2.5	-29.2	-6.4	-2.0
CCOc1ccc2c(c1)[N+](C)(C)C(C)(C)C=C2C	21.3	60.5*	54.1*	-29.7	5.2	-16.9
C=CCOc1nc(-c2ccccc2Cl)nc2ccccc12	.	1.6	-0.7	-21.1	1.0	72.1*
SMILES	APP transl inh	BaF3 tox	Ba/F3 V617F tox	KLF5 inhibitor	IEC-6 tox	aSyn UTR inh
N#Cc1ccc(N2CCc3ccccc3C2)c([N+](=O)[O-])c1	0.1	10.6	3.8	-34.3	-3.3	81.1*
COC(=O)c1cccc(NC(=O)/C=C/c2ccc3c(c2)OCO3)c1	-11.8	15.6	17.2	5.5	-9.7	102.3*
Cc1cccc(C)c1NC(=O)COC(=O)c1cccc2c1C(=O)c1ccccc1C2=O	-15.9	-0.2	-2.9	-6.4	-3.2	67.9*
O=C(c1ccco1)N1N=C(c2ccc(Br)cc2)CC1(O)C(F)(F)F (centres undefined)	10.8	73.9*	3.0	-14.9	7.7	8.4
CN(Cc1c(C(=O)N/N=C/c2cccc(Cl)c2)nnn1-c1nonc1N)c1ccccc1	.	.	.	-12.8	-5.0	-4.9
CC[n+]1cccc(-c2nc3ccccc3s2)c1	-5.7	44.0*	33.7*	-7.0	3.8	3.2
COc1ccc(CNC[C@@H](CCCCN(C)Cc2ccc(OC)cc2)N2C[C@H](c3ccccc3)N(CCc3ccc(Cl)c(Cl)c3)C(=O)C2=O)cc1	-0.4	4.8	1.6	-7.2	0.9	92.2*
CC(NC(=O)COc1ccc(/C=N/NC(=O)CO)cc1)c1ccccc1 (centres undefined)	.	.	.	-29.0	4.6	-8.6
